The results in this text go back to PubChem BioAssay AID651718 (The Scripps Research Institute Molecular Screening Center, 2012).

Structures are written as SMILES. The campaign covered roughly 360,000 compounds. About 2,700 (0.75%) were called active. Cut-off read from the data, not from the text of the source: active = inhibition above about 4.5%; inactive = the rest. The full list was thinned out, with actives kept by preference.

This test relates to Methionine sulfoxide reductase A (Bos taurus). In words: bovine MsrA enzyme inhibitors, primary screen, biochemical, absorbance, HTS (AID 651718).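 Note: 0% = vehicle wells with enzyme and 100% = reference inhibitor wells.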 To be noted: purified bovine MsrA, absorbance read-out; at 15.5 µM; active compounds read high.
In general, inhibition refers to the change of the read-out against control, counted positive when it falls. With `CSc1nc2c(c(=O)[nH]1)C(c1cccc(Cl)c1Cl)CC(=O)N2` (stereo not given), the inhibition is -1.13% (inactive).

With `CCCCC1S/C(=N/N=C/c2cccs2)NC1=O` (stereo not given), the inhibition was 0.75% (inactive).

With `Cc1ccc(NNC(=O)c2cccs2)cc1Cl`, the inhibition was -0.8% (inactive).

For the molecule `COC(=O)CSc1nnc(NC(=O)CCc2ccccc2)s1`, the inhibition was 0.95% (inactive).

For the molecule `N#Cc1c(N)nc2c3c(sc(=N)c2c1N)NC(=O)CC3c1ccccc1Cl` (stereo not given), the inhibition was 6.25% (active).

Turning to `Cc1cccc(C(=O)NC2CCN(CC(=O)Nc3cccc(Cl)c3)CC2)c1`, the inhibition was -0.97% (inactive).

As to `COc1ccc(-c2ccccc2C2Cc3nnccc3CN2C(=O)Nc2ccccc2)cc1` (stereo not given), the inhibition was 2.13% (inactive).

Turning to `COc1ccc(CNS(=O)(=O)c2cc(Br)ccc2Br)cc1`, the inhibition is 0.62% (inactive).

As to `CN[C@H]1C[C@H]2c3[nH]c4c(-c5ccccc5)cccc4c3CCN2C(=O)[C@H]1[C@H](C)O`, the inhibition is 0.9% (inactive).

On to `Cc1cc(Cl)ccc1OCc1nc(-c2ccncc2)no1`, for which the inhibition was 0.44% (inactive).

Take `COc1ccccc1CC(=O)Nc1ccc(S(=O)(=O)N2CCCC2)cc1`: the inhibition was -0.82% (inactive).

Turning to `COC(=O)[C@]12C[C@H](CC(=O)NCc3cccc(C(F)(F)F)c3)C(=O)N(Cc3ccc4c(c3)OCO4)C1=C[C@H](COCc1ccccc1)O[C@@H]2C`, the inhibition was 0.87% (inactive).

Regarding `Cc1cc(C)nc(S/C=C/C(=O)c2ccccc2)n1`, the inhibition was 5.17% (active).

For `COC(=O)C1=C(C)N(Cc2ccccc2C(F)(F)F)C(=NCc2ccc(C(F)(F)F)cc2)NC1c1ccc(F)cc1` (stereo not given), the inhibition is -2.62% (inactive).

On to `COc1ccc(C(=O)NNC(=O)c2cnccn2)cc1[N+](=O)[O-]`, for which the inhibition was 3.54% (inactive).

As for `COC(=O)C1=C(C)N(Cc2cccc(C(F)(F)F)c2)C(=NCc2ccccc2)NC1c1ccc(Cl)cc1` (stereo not given), the inhibition was -1.08% (inactive).

On to `NC(=O)C1(Nc2ccc([N+](=O)[O-])cc2)CCCC1`, for which the inhibition is 1.4% (inactive).

As to `O=C(NS(=O)(=O)c1cccs1)[C@H]1O[C@@H](n2ccc(=O)[nH]c2=O)[C@H](O)[C@@H]1O`, the inhibition was -0.74% (inactive).

As for `CC(C)[C@H]1COCCS(=O)(=O)N1Cc1ccccc1-c1cccc2c1sc1ccccc12`, the inhibition is 1.34% (inactive).

Take `C=CCN=C1NC(c2cccc(C(F)(F)F)c2)C(C(=O)OC)=C(C)N1C` (stereo not given): the inhibition is -0.08% (inactive).

On to `COc1ccc(CCNC(=S)NC(=O)/C=C/c2ccc(C)cc2)cc1OC`, for which the inhibition is 0.54% (inactive).

With `COc1ccc(/C=C(\C#N)C(=O)ONC2=NCCCCC2)cc1`, the inhibition is 1.44% (inactive).

Turning to `CCOc1cc(/C=C2\SC(N3CCCC(C)C3)=NC2=O)ccc1O` (stereo not given), the inhibition was 3.02% (inactive).

As for `CNC[C@H](CC1CCCCC1)NC[C@H](NCCC1CCCC1)[C@H](C)O`, the inhibition is 0.32% (inactive).

As to `O=C(Nc1ccccc1N1CCOCC1)c1ccncc1`, the inhibition is 1.2% (inactive).

`Cc1ccc(OCCCC(=O)Nc2ccc(S(=O)(=O)Nc3cc(C)nc(C)n3)cc2)cc1`: the inhibition is 0.56% (inactive).

Consider `COc1ccc(/C=C/C(=O)NC(=S)N2CCCC(C(N)=O)C2)cc1` (stereo not given), for which the inhibition was 5.75% (active).

In the case of `COc1ccc(S(=O)(=O)N2CCCCCC2)cc1NC(=O)Cc1ccc(OC)c(OC)c1`, the inhibition is -0.53% (inactive).

`COC(=O)[C@]12C[C@H](CC(=O)NCCCCc3ccccc3)C(=O)N(Cc3ccc4c(c3)OCO4)C1=C[C@H](C(C)(C)C)O[C@@H]2C`: the inhibition was 1.75% (inactive).

For `CCCCCCc1cc2cc(-c3nnc(-c4cccc(OC)c4)o3)c(=O)oc2cc1O`, the inhibition is -0.59% (inactive).

Take `CCOc1cc(/C=N/NC(=O)c2ccc(CSc3nncn3C)cc2)ccc1OCC(=O)N1CCOCC1`: the inhibition is 4.92% (active).

Consider `O=C(CNC(=O)c1cccs1)N/N=C/c1cccc(Br)c1`, for which the inhibition was 0.52% (inactive).

Consider `O=[N+]([O-])c1ccccc1/C=N/n1c(COc2ccccc2)n[nH]c1=S`, for which the inhibition was 0.65% (inactive).

For the molecule `N#Cc1ccc(OCCCN2CCC(C(O)(c3ccccc3)c3ccccc3)CC2)c(F)c1`, the inhibition is 2.13% (inactive).

On to `COc1ccc(CN2CCCC(C(=O)N3CCCCC3)C2)cc1` (stereo not given), for which the inhibition was -0.76% (inactive).

Consider `Cc1nc2ccccc2n1C(=O)N1CCOCC1`, for which the inhibition is -0.3% (inactive).

On to `CC(=O)Nc1ccc(S(=O)(=O)Oc2ccc(/C=N/N=C3/NC(=O)C(CC(=O)O)S3)cc2)cc1` (stereo not given), for which the inhibition is 5.33% (active).

On to `Cc1occc1C(=O)N/N=C/c1ccc(-c2cccc([N+](=O)[O-])c2)o1`, for which the inhibition was 4.99% (active).

Consider `CC1CCCCN1S(=O)(=O)c1ccc(S(=O)(=O)N(CC(=O)Nc2ccccc2)Cc2cccs2)cc1` (stereo not given), for which the inhibition is -0.63% (inactive).

For `C[C@H](CO)N1C[C@H](C)[C@@H](CN(C)C(=O)Nc2ccccc2F)OCc2cn(nn2)CCCC1=O`, the inhibition was -1.47% (inactive).

For `CC(C)(C)C(c1nc2ccccc2[nH]1)n1c(Cc2csc3ccccc23)nc2ccccc21` (stereo not given), the inhibition is -0.41% (inactive).

Take `COc1ccc(/C=N/N(C)C2=NS(=O)(=O)c3ccccc32)cc1OC`: the inhibition is 1.42% (inactive).

In the case of `NS(=O)(=O)c1ccc2nc(NC(=O)CS(=O)(=O)c3ccc(F)cc3)sc2c1`, the inhibition is 0.94% (inactive).

Regarding `COc1ccc(Cl)cc1NC(=O)CN(C)C(=O)c1cn(-c2ccccc2)nc1-c1cccs1`, the inhibition was 0.13% (inactive).

Turning to `Cn1nc(C(F)(F)F)c2cc(C(=O)N3CCOCC3)sc21`, the inhibition is -0.18% (inactive).

Take `CCOC(=O)C1=C(C(=O)OCC)C2N(Cc3ccc(C#N)cc3)c3ccccc3[C@@]23C[C@@H](C(=O)OC)N(S(=O)(=O)c2ccc(F)cc2)C3=N1` (stereo not given in full): the inhibition is 1.03% (inactive).

On to `COC(=O)c1c(-c2ccc(OC)cc2)c2c(c3c4cc(OC)ccc4n(S(=O)(=O)c4ccc(F)cc4)c13)C(=O)N(C)C2`, for which the inhibition is 1.35% (inactive).

As for `COCCNC(=S)N(CCc1c(C)[nH]c2ccc(C)cc12)Cc1cccnc1`, the inhibition is -1.51% (inactive).

For `Oc1c(C(c2ccco2)N2CCC3(CC2)OCCO3)sc2ncnn12` (stereo not given), the inhibition was 1.08% (inactive).

Regarding `COC(=O)Cc1nnn2c1[C@H](C)[C@@H](OC)c1cc(Br)ccc1-2`, the inhibition is 0.56% (inactive).

Take `COc1ccc(-c2cc3ccc(OCc4nn[nH]n4)cc3oc2=O)cc1`: the inhibition is 6.87% (active).

Consider `COc1ccc(C(=O)CSc2nc(C)cc(C)n2)cc1[N+](=O)[O-]`, for which the inhibition was 11.2% (active).

As for `COC(=O)C1=C(C)N(Cc2ccc(C(F)(F)F)cc2)C(=NCc2ccc(C(F)(F)F)cc2)NC1c1cccc(Cl)c1` (stereo not given), the inhibition was -2.13% (inactive).

With `COc1ccc(CN2CCC(C)(Oc3cccc(F)c3)C2)c2ccccc12` (stereo not given), the inhibition was 0.31% (inactive).

`Nc1[nH]c(C(=O)c2ccc(Br)cc2)c(-c2ccc3c(c2)OCO3)c1C(=O)NCCc1c[nH]c2ccccc12`: the inhibition is 1.06% (inactive).

On to `CC(=O)C1=C(C)NC(C)=C(C(C)=O)C1c1cn(-c2ccccc2)nc1-c1cccs1`, for which the inhibition is 1.65% (inactive).

As to `CC1(C)CC(=O)C/C(=N\NC(=O)c2cccs2)C1`, the inhibition was 0.04% (inactive).

For `CCc1n[nH]c(=S)n1/N=C/c1c[nH]c2ccc(Br)cc12`, the inhibition was 0.05% (inactive).

Turning to `CCN(C(=O)CSc1nnc(-c2ccncc2)o1)c1ccccc1`, the inhibition was -1.04% (inactive).

Regarding `COc1ccc(/C=N/n2nnnc2N)cc1OC`, the inhibition was 4.82% (active).

As for `CCCOC(=O)c1cc2ccccc2oc1=O`, the inhibition was 13% (active).

As for `C(=N/Nc1cc(N2CCOCC2)nc(N2CCOCC2)n1)/c1ccccc1`, the inhibition was 5.01% (active).

Take `Cc1ccc(Cl)cc1-c1ccc(/C=N/n2cnnc2)o1`: the inhibition was 4.94% (active).

For `COc1ccccc1-c1cnn2c(N3CCOCC3)cc(C)nc12`, the inhibition was 1.96% (inactive).

In the case of `CC(C)CNc1cccc2c1S(=O)(=O)N[C@H](C)CO2`, the inhibition is 0.24% (inactive).

`O=[N+]([O-])c1ccccc1Nc1ccc(O)cc1`: the inhibition is 2.41% (inactive).

For the molecule `Cc1ccc(C(=O)N2CCCc3ccccc32)c(Cl)c1`, the inhibition was -0.31% (inactive).

Consider `CC(=O)c1ccccc1OCc1ccc(C(=O)c2ccccc2)cc1`, for which the inhibition was 0.66% (inactive).

For `COC(=O)C1=C(C)NC(=S)NC1c1ccc(OC)cc1` (stereo not given), the inhibition was 0.87% (inactive).

With `O=C(N/N=C/c1ccco1)c1ccc(C(=O)N/N=C/c2ccco2)o1`, the inhibition is 10% (active).

As for `Cc1ccc(C)c(CN2CCC(CNC(=O)C3CCCN(c4ncnc5c4nc4n5CCCCC4)C3)CC2)c1` (stereo not given), the inhibition is 1.23% (inactive).

On to `Cc1cc(C(=O)N/N=C/c2ccc(O)c([N+](=O)[O-])c2)c(C)n1-c1ccc(F)cc1`, for which the inhibition was 4.88% (active).

On to `CCOC(=O)/C(C#N)=C\c1c(C)cc(C)c(COC(C)=O)c1C`, for which the inhibition was 0.74% (inactive).

As to `Cc1cc(C(=O)NNC(=S)NC(C)c2ccccc2)cs1` (stereo not given), the inhibition is 0.13% (inactive).

As for `COc1cccc(CNCc2ccc3c(c2)OCO3)c1`, the inhibition was 0.46% (inactive).

As to `Cc1c(Cl)c([N+](=O)[O-])nn1Cc1ccc(C(=O)N/N=C\c2cc(Cl)ccc2O)o1`, the inhibition is 0.28% (inactive).

For the molecule `Cc1[nH]nc2c1C(c1ccc(Br)cc1)NC2=O` (stereo not given), the inhibition was 0.64% (inactive).

With `C[C@H](O)[C@@H]1CN2CCc3ccc(-c4ccc5c(c4)OCO5)cc3[C@@H]2C[C@@H]1N(C)C(=O)C1CCCCC1`, the inhibition was -0.49% (inactive).

`COc1ccc(C)cc1NC(=O)CNCc1cccs1`: the inhibition was 1.1% (inactive).

Turning to `COc1cccc(-c2cc(CNC(=O)[C@@H](Cc3ccccc3)NC(=O)[C@H]3O[C@@H](n4cnc(C(N)=O)n4)[C@H](O)[C@@H]3O)no2)c1`, the inhibition is -0.49% (inactive).

In the case of `Cn1c(=O)c2c(SCC(=O)N3CCOCC3)nc(C3CC3)nc2n(C)c1=O`, the inhibition is -0.05% (inactive).

On to `CN(C)c1ccc(/C=N/NC(=O)c2ccc(Cn3cc(Br)cn3)o2)cc1`, for which the inhibition was 4.19% (inactive).

With `CC(C=Cc1ccccc1)=NNS(=O)(=O)c1ccc([N+](=O)[O-])cc1`, the inhibition is 0.99% (inactive).

With `Cc1ccc(C(=O)Nc2ccccc2-c2ccccc2)cc1S(=O)(=O)Nc1ccccc1`, the inhibition is 4.76% (active).

As for `COc1ccc(C2C(C(C)=O)=C(O)C(=O)N2CCc2c[nH]c3ccccc23)cc1` (stereo not given), the inhibition was 2.78% (inactive).
